# A350 autofl = compounds fluorescent in Alexa 350 spectral region; Compound autofluorescence, 340/450 nm, Alexa 350 dye-equivalents; stronger effect = higher value; max dye-equivalent concentration, M; hit rate 11% among 59,000; AID 590; in the data active = max dye-equivalent concentration above about 10 nM; inconclusive = mostly about 1.1 nM to 9.6 nM
# 4-MU autofl = compound fluoresces in the 4-MU spectral region | hit rate 11% among 59,000 | compound autofluorescence, 340/450 nm, 4-MU equivalents; stronger effect = higher value | max dye-equivalent concentration, M; in the data active = max dye-equivalent concentration above about 10 nM; inconclusive = mostly about 1.1 nM to 9.6 nM
#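 Intrinsic fluorescence at 340/450 nm (ex/em) was read after 15 min at room temperature in pH 8.0, 100 mM Tris. Each compound concentration expressed as 4-MU-equivalent concentration from a six-point 4-MU standard series on each plate.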
# CRE Fsk mod = CRE-bla signaling modulation under forskolin stimulation; CHO CRE-bla reporter (cAMP response element driving beta-lactamase), forskolin EC10, beta-lactamase ratio; Potency, µM (series often up to 38.2 µM), inactives show top-dose activity change, negative = inhibition, usual class: activators; hit rate 2.5% among 71,000; AID 662; active = well fitted activation curve with a large enough effect in the signal ratio, with a control signal flat, not every such curve was filed as active; inconclusive = small, poorly fitted or top-dose-only effect, or effect the other way, or a change in a side signal; the % refers to the signal ratio; note: potency is the fitted concentration of half-maximal effect; % of control where 0% means no effect
#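 CRE-bla CHO cells stimulated with EC10 NKH 477 (water-soluble forskolin) and compound titrations, 3 h at 37C; beta-lactamase read with CCF4 after 2 h at room temperature. Activity from 460/530 nm emission ratio, AC50 values for positive or negative modulation.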
# HSD17B inhib = blocks hydroxysteroid 17-beta dehydrogenase activity; recombinant HSD17B10, NADH fluorescence kinetic; hit rate 7.6% among 75,000; Q99714; Potency, µM (highest dose often 57.1 µM), without a hit: at the highest dose activity change, negative = inhibition, hits mostly inhibitors;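 note: the protocol describes HADH2 (HSD17B10) and not the HSD17B4 of the title; potency is the fitted concentration of half-maximal effect; % is set by controls: 0 for no effect and ±100 for the full control effect; nearly all actives have a fitted effect of over 70% in size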
#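 20 nM HADH2, pH 9.0 Tris/Tween; cpd preinc 15 min RT; start w/ 1 mM NAD+ + 90 uM b-hydroxybutyryl-CoA; kinetic fluor ex360/em450 q30s x 4 min; delta last-first.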
# HADH2 inh = blocks human hydroxyacyl-CoA dehydrogenase type II; hit rate 3.4% among 73,000; Potency, µM (doses to about 57.1 µM), inactives show top-dose activity change, negative = inhibition, hits mostly inhibitors; recombinant HADH2, NADH fluorescence, beta-hydroxybutyryl-CoA; Q99714; note: potency is the fitted concentration of half-maximal effect; % is set by controls: 0 for no effect and ±100 for the full control effect; nearly all actives have a fitted effect of over 60% in size
# Target sequence (Q99714 whole entry, looked up, one chain of several): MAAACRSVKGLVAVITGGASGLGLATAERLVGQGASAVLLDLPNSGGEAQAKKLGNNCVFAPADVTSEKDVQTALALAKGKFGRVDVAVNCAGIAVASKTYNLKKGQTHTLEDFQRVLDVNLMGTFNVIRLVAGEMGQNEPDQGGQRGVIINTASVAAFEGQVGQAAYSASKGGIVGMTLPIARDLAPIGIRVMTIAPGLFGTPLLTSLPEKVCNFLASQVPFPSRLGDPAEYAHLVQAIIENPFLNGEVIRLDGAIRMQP
#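 His-tagged recombinant enzyme from E. coli, 20 nM, preincubated 15 min RT with compound; reaction started with 1 mM NAD+ and 90 uM beta-hydroxybutyryl-CoA in 100 mM Tris-HCl pH 9.0. NADH fluorescence (ex 360/em 450) read over 4 min; last-minus-first difference.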
# AID923 = qHTS Assay for Allosteric/Competitive Inhibitors of Caspase-1: Spectroscopic Profiling in AFC Spectral Region; compound fluorescence, AFC spectral region (405/520 nm); Potency, µM (titrated, usually from 57.5 µM), for the others: top-dose fluorescence increase, actives largely listed as activators; hit rate 1.1% among 75,000; AID 923, 2007; note: potency is the fitted concentration of half-maximal effect; 0% is about no effect
#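 Compound autofluorescence profiled at 405 nm ex/520 nm em during kinetic caspase 1 run (50 nM enzyme, 5 uM Ac-WEHD-AFC, HEPES pH 7.5, 10 mM DTT). Titration up to 57 uM; baseline from regression intercept, normalized to AFC standard curve.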
# The depositor's hits bear a star; i = inactive; ? = inconclusive; nt = no result shown; [ ] = dose if it differs, or a comment. Shown are actives, neighbours in structure and some others; about 14% of the full set was active somewhere. Unless noted, calls come from the whole dose curve; as a rule, active = well fitted curve in the direction sought with a large enough effect; inconclusive = small, poorly fitted or top-dose-only effect, or another doubt; inactive = no such curve, though single readings can be large; an effect the other way counts as inactive or inconclusive.
SMILES,A350 autofl,4-MU autofl,CRE Fsk mod,HSD17B inhib,HADH2 inh,AID923
CCOC(=O)c1cnn2c(N)c(C#N)nnc12,?,i,-1%,-2%,-1%,0%
CCOc1ccc(-n2c(=O)[nH]cc(C(=O)N3CCc4ccccc43)c2=O)cc1,?,?,?,-6%,2%,0%
CCCC[C@@H]1C[C@H]1C(NC(=O)c1cccs1)c1ccccc1C(F)(F)F (stereo partly specified),nt,nt,-4%,-1%,1%,0%
CCN(CC)CCNC(=O)c1ccc2c(=O)n(CCc3ccccc3)c(=O)[nH]c2c1,2.6e-08M*,2.6e-08M*,-7%,16µM*,62%,1%
Cc1ccc2nnc(Cl)n2n1,i,i,?,-3%,-26%,0%
COc1ccc(-c2cc(C(F)(F)F)nc(N3CCN(c4ccccc4)CC3)n2)cc1OC,?,?,3%,1%,17%,3%
N=C(N)[C@H](N=Nc1ccccc1)C(N)=O,i,i,-4%[7.6 µM],-8%[11.4 µM],-24%[11.4 µM],3%[11.5 µM]
O=C(NC1CCCC1)C(c1cccs1)N(C(=O)c1ccco1)c1ccc2c(c1)OCCO2 (stereo unspecified),i,i,-2%,-13%,12%,0%
COc1cc(C2c3[nH]c4ccccc4c3CC3C(=O)N4C(Cc5c([nH]c6ccccc56)C4c4cc(OC)c(OC)c(OC)c4)C(=O)N32)cc(OC)c1OC (stereo unspecified),nt,nt,nt,-11%[11.4 µM],13%[11.4 µM],-3%[11.5 µM]
COc1cccc2cc(NC(=O)C3CCCCC3)c(=O)oc12,?,?,?,13µM*,-22%,1%
O=c1c2c(nc3nc(Cc4ccccc4)[nH]n13)CCC2,i,i,-11%,6%,-1%,-1%
NC(=O)[C@@H]1CCCNC1,i,i,12%[7.6 µM],2%[11.4 µM],7%[11.4 µM],1%[11.5 µM]
Cc1ccccc1NC(=O)C1CCCN1C(=O)NC1CCCCC1 (stereo unspecified),i,i,-2%,8%,6%,1%
COc1ccc(NC(=O)Cn2nnc(-c3ccccc3NC(=O)c3ccco3)n2)cc1,i,i,18%,401%,7%,-2%
c1ccc(OCc2nn3c(C4CCCCC4)nnc3s2)cc1,i,i,nt,nt,nt,nt
Cc1ccc(-c2nc(C#N)c(NCc3ccco3)o2)cc1,?,?,?,32µM*,32µM*,-2%
CCOC(=O)c1oc2cc(OCC(N)=O)ccc2c(=O)c1-c1ccc(OC)c(OC)c1,i,i,19%,3%,-1%,0%
COc1ccc(S(=O)(=O)Cc2ccc(C(=O)NC3CCCC3)o2)cc1,nt,nt,-1%,4%,4%,1%
CCOc1ccc2[nH]c(=O)c(C(c3nnnn3CC3CCCO3)N3CCc4ccccc4C3)cc2c1 (stereo unspecified),2.4e-07M*,1.9e-07M*,?,25µM*,-13%,7%
O=C(NCc1ccccc1)N(Cc1nc2ccccc2c(=O)[nH]1)C1CCCC1,1e-07M*,1.1e-07M*,-8%,25µM*,-5%,-1%
COC(=O)c1cc(OC)c(OC)cc1NC(=O)c1ccccc1,nt,nt,0.4µM*,?,5µM*,0%
N#Cc1cccc(NC(=O)N2CC3(CCN(C(=O)c4cnccn4)CC3)C2)c1,i,i,-8%,4%,0%,2%
CC(=O)c1cc2c(cc1NC(=O)Nc1cccc(Cl)c1)OCCO2,3.1e-08M*,2.4e-08M*,7%,32µM*,33%,-4%
N[C@H](C(=O)O)c1cc(O)cc(O)c1,i,i,-13%,?,-14%,-2%
CCOc1ccc(-c2nnn(CC(=O)Nc3cc(OC)cc(OC)c3)n2)cc1OCC,i,i,15%,-4%,9%,1%
SMILES,A350 autofl,4-MU autofl,CRE Fsk mod,HSD17B inhib,HADH2 inh,AID923
COc1ccccc1CNC(=O)COc1ccccc1OC,i,i,1%,-12%,-1%,0%
O=C(O)c1cc(-c2ccc3c(c2)OCO3)nc2ccccc12,?,?,-8%,-1%,-14%,0%
O=C(Oc1ccccc1)n1c(=O)oc2ccc(Cl)cc21,nt,nt,nt,4%,-9%,6%
CC(C)=CCC/C(C)=C/COc1ccc2ccc(=O)oc2c1,nt,nt,nt,32µM*,nt,2%
CCN(CC)c1nc(N)c2c(N)nc3c(c2c1C#N)CC(c1ccccc1)O3 (stereo unspecified),6.7e-08M*,9.2e-08M*,10µM*,32µM*,?,9%
COC(=O)Nc1nnc(-c2ccncc2)s1,3.3e-07M*,3e-07M*,-3%,25µM*,16µM*,1%
CCCCn1c(C)nc2c(=O)n(C)c(=O)[nH]c21,1.6e-08M*,1.5e-08M*,2%,-24%,0%,-1%
CCCCc1c(C)c2ccc(OC)c(/C(C)=N\O)c2oc1=O,1.9e-08M*,2e-08M*,1%,32µM*,-7%,2%
COc1ccccc1-c1c(C)oc2c(CN3CCN(C)CC3)c(O)ccc2c1=O,6.1e-07M*,5.4e-07M*,nt,nt,nt,nt
COCCn1nnnc1CN1C2CCCC1CC(NC(C)=O)C2 (stereo unspecified),1.5e-08M*,1e-08M*,-12%,13%,-9%,0%
CCOc1c2c(nc3ccc(Cl)cc13)CCC2,i,i,?,-4%,-12%,0%
O=C1CNCCCN2CCN(CCCNCC(=O)Nc3ccc(cc3)S(=O)(=O)c3ccc(cc3)NC(=O)CNCCCN3CCN(CCCNCC(=O)Nc4ccc(cc4)S(=O)(=O)c4ccc(cc4)N1)CC3)CC2,i,i,-4%[7.6 µM],nt,5%[11.4 µM],nt
CCOc1ccc(/C=C/C(=O)c2cccs2)cc1,nt,nt,nt,?,nt,8%
CCOC(=O)Cc1c(C)nc(-c2ccccc2)[nH]c1=O,i,i,-5%,?,-1%,1%
O=C(OCC(=O)N1CCN(C(=O)c2ccco2)CC1)c1ccccc1OCc1ccc(Cl)cc1,i,i,16%,1%,3%,0%
O=C(NCc1ccccc1)c1ccc(-c2ccccc2F)o1,i,i,-3%,32µM*,0%,-2%
CCOC(=O)NC(=O)CSc1nc(C)cc(C(F)(F)F)c1C#N,i,i,-2%,3%,-15%,2%
Cc1cc(=O)oc2c(C)c(OCC(=O)N(C)C)ccc12,?,?,14%,32µM*,32µM*,-1%
Clc1ccc2c(c1)[C@H]1OCC[C@H]1[C@@H](c1ccco1)N2,nt,nt,9%,-5%,6%,1%
Cc1ccc2nc(-c3ccc(NC(=O)CN4CCN(C(=O)c5ccco5)CC4)cc3)sc2c1,nt,nt,?,13µM*,4µM*,8%

# Assay outcomes as filed in PubChem BioAssay.
